Results on 14 compounds are retold here after PubChem BioAssay (NCI).

Compounds without any hit were thinned out: in the full panel of roughly 83,000, 20% have a hit.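 Note: values are percent growth. 100 is the growth of untreated cells, values between 100 and 0 indicate rising inhibition; between -100 and 0 indicates cell death.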 A number with no mark means an inactive call. Active and inactive are the calls of the source. Rule for the calls: active = growth percent below 10; inactive = the rest.

Test systems include HCT-15 colon; HT29 colon; SNB-75 CNS; SNB-19 CNS; U251 CNS; PC-3 prostate; SK-MEL-5 melanoma; UACC-62 melanoma; SK-MEL-28 melanoma; LOX IMVI melanoma.
Assay in all cases: NCI-60 one-dose screen, 48 h (100 = growth as untreated, 0 = no growth, -100 = all killed)
What all share (settings): 10 µM unless noted

For the compound `NCc1cn2cc(Cl)sc2n1`, the growth in the test with HCT-15 colon is 98.6%; with HT29 colon, 105%; in the test on SNB-75 CNS, 92.6%; with SNB-19 CNS it was 112%; with U251 CNS, 93.2%; in the test on PC-3 prostate it was 92.3%. In addition, the growth in the test with SK-MEL-5 melanoma was 103%; in the test with UACC-62 melanoma, 110%; in the test on SK-MEL-28 melanoma, 104%.

For the compound `O=c1c2cccc3c(Nc4ccccn4)ccc(c32)c2nc3ccccc3n12`, the growth is 59.2% in the test with HCT-15 colon; 64.6% with HT29 colon; 78.6% with SNB-75 CNS; 89.9% with SNB-19 CNS; 64% in the test with PC-3 prostate; 51.8% in the test with SK-MEL-5 melanoma. The figures for the growth in the test on UACC-62 melanoma, in the test with LOX IMVI melanoma and with SK-MEL-28 melanoma were 64.3%, 69.6% and 101%, respectively.

In the case of `O=C(Nc1ccc(F)cc1)Nc1ccc(CCO)cc1`, the growth was 102% in the test with HCT-15 colon; 103% in the test on HT29 colon; 72.6% in the test with SNB-75 CNS; 107% in the test on SNB-19 CNS; 108% with PC-3 prostate; 104% in the test with SK-MEL-5 melanoma. In addition, the growth in the test with UACC-62 melanoma is 107%; in the test with LOX IMVI melanoma it was 111%; in the test with SK-MEL-28 melanoma it was 106%.

`COc1cccc2c1C(=O)c1c(O)c3c(c(O)c1C2=O)C[C@@](O)(/C(C)=N/NC(=O)c1ccc(Cl)cc1)C[C@@H]3OC1CC(N)C(O)C(C)O1` (stereo partly specified): the growth in the test on HCT-15 colon is 16.4%; in the test with HT29 colon, -42.6% (active); in the test on SNB-75 CNS, -84.3% (active); with SNB-19 CNS, 5.54% (active); with PC-3 prostate, -36.5% (active); in the test with SK-MEL-5 melanoma it was -45.2% (active). Moreover, the growth with UACC-62 melanoma is -72.8% (active); in the test with LOX IMVI melanoma, -44.6% (active); in the test on SK-MEL-28 melanoma, -32.3% (active).

Consider `CCCCCCCCCCCCCCCC[N+]1(CC)CCCC1`, for which the growth in the test with HCT-15 colon is 22.8%; in the test on HT29 colon it was -65.7% (active); in the test on SNB-75 CNS, -37% (active); in the test with SNB-19 CNS, -53.9% (active); in the test with PC-3 prostate it was -77.6% (active); in the test on SK-MEL-5 melanoma it was -83.6% (active). The results for the growth with UACC-62 melanoma, in the test with LOX IMVI melanoma and in the test with SK-MEL-28 melanoma were -78.3% (active), -64.1% (active) and -38.6% (active), respectively.

In the case of `Cc1ccc(Nc2c(C(N)=O)cnc3ccc(-c4csc(N)n4)cc23)cc1`, the growth in the test on HCT-15 colon was 98.7%; with HT29 colon it was 103%; with SNB-75 CNS, 96.9%; in the test with SNB-19 CNS, 102%; in the test on PC-3 prostate, 97.6%; in the test on SK-MEL-5 melanoma, 96.7%. Also, the growth in the test with UACC-62 melanoma was 102%; in the test on LOX IMVI melanoma, 96.2%; in the test on SK-MEL-28 melanoma it was 101%.

On to `COC1C/C(=N\O)C2OC(c3ccccc3)OCC2O1` (stereo unspecified), for which the growth in the test on HCT-15 colon was 97.8%; with HT29 colon it was 113%; in the test on SNB-75 CNS, 66.1%; in the test with SNB-19 CNS, 94.3%; in the test with PC-3 prostate, 100%; in the test with SK-MEL-5 melanoma, 102%. In addition, the results for the growth with UACC-62 melanoma, in the test on LOX IMVI melanoma and in the test on SK-MEL-28 melanoma were 96.5%, 101% and 101%, respectively.

`Cc1sc2nc3[nH]/c(=C\c4ccc(Cl)cc4)c(=O)n3c(=O)c2c1C`: the growth in the test with HCT-15 colon is 96.5%; with HT29 colon it was 96.1%; in the test on SNB-75 CNS, 89.6%; in the test on SNB-19 CNS it was 101%; in the test with PC-3 prostate, 97.3%; in the test with SK-MEL-5 melanoma, 99.4%. For the same compound, the growth in the test on UACC-62 melanoma is 99.2%; in the test with LOX IMVI melanoma, 103%; with SK-MEL-28 melanoma it was 99.8%.

For `O=C(O)C(O)C(O)C(=O)O.[NH-]C1CCCCC1[NH-].[Pt+2]` (stereo unspecified), the growth is 103% with HCT-15 colon; 111% with HT29 colon; 80.8% in the test with SNB-75 CNS; 101% with SNB-19 CNS; 106% in the test on PC-3 prostate; 103% with SK-MEL-5 melanoma. The results for the growth with UACC-62 melanoma, in the test on LOX IMVI melanoma and with SK-MEL-28 melanoma were 100%, 112% and 95.1%, respectively.

Consider `COCCOc1ccc(-c2nc3ccc(-c4nc5ccc(N6CCN(C)CC6)cc5[nH]4)cc3[nH]2)cc1`, for which the growth was 85.9% in the test on HCT-15 colon; 4.98% (active) with HT29 colon; -21.2% (active) in the test on SNB-75 CNS; 7.61% (active) in the test with SNB-19 CNS; 22.5% in the test with PC-3 prostate; 11.2% in the test on SK-MEL-5 melanoma. Further, the figures for the growth in the test with UACC-62 melanoma, in the test on LOX IMVI melanoma and in the test with SK-MEL-28 melanoma were -39.9% (active), -72.5% (active) and -39.2% (active), respectively.

For `Oc1ccc(Nc2nccc(-c3ccc4ccccc4c3)n2)cc1`, the growth was 16.9% in the test with HCT-15 colon; 39.3% in the test with HT29 colon; 36% with SNB-75 CNS; 50.9% in the test with SNB-19 CNS; 48.6% with PC-3 prostate; 39.8% in the test on SK-MEL-5 melanoma. For the same compound, the growth is 39.4% in the test on UACC-62 melanoma, 27.1% with LOX IMVI melanoma and 50.6% in the test on SK-MEL-28 melanoma.

Regarding `CC(=O)/C(=C/c1cccc(Cl)c1)C(=O)c1ccccc1`, the growth was 70% in the test on HCT-15 colon; 67.7% in the test on HT29 colon; 84.7% in the test with SNB-75 CNS; 94.3% in the test with SNB-19 CNS; 63.1% in the test on PC-3 prostate; 89.9% with SK-MEL-5 melanoma. Moreover, the values for the growth with UACC-62 melanoma, with LOX IMVI melanoma and in the test on SK-MEL-28 melanoma were 83.3%, 6.93% (active) and 90.9%, respectively.

In the case of `O=C1C(=O)N(CCCCn2cc(CO)nn2)c2ccccc21`, the growth is 102% in the test on HCT-15 colon; 103% in the test on HT29 colon; 72.3% in the test on SNB-75 CNS; 99.5% in the test with SNB-19 CNS; 98.3% in the test with PC-3 prostate; 101% with SK-MEL-5 melanoma. The growth is 99.3% in the test with UACC-62 melanoma, 92.1% with LOX IMVI melanoma and 109% with SK-MEL-28 melanoma.

`O=C1NC(=O)C(CC(=O)n2c(-c3ccccc3)nc3ccccc32)C(=O)N1`: the growth was 100% in the test with HCT-15 colon; 111% in the test with HT29 colon; 71.1% in the test on SNB-75 CNS; 89.6% in the test with SNB-19 CNS; 100% with PC-3 prostate; 101% in the test with SK-MEL-5 melanoma. Besides, the growth in the test on UACC-62 melanoma was 94.3%; in the test on LOX IMVI melanoma, 97.2%; in the test on SK-MEL-28 melanoma it was 108%.
